# Hits are enriched below; roughly 1.8% of the tested compounds scored in any of these assays.
# DENV2 CPE: inhibitors of DENV2 cytopathic effect; DENV2-infected cells, cytopathic effect rescue, plate reader; AID 651640; hit rate 1.7% among 350,000; CPE inhibition, % at 9.99 µM; in the data active means CPE inhibition above about 20%, passing the limit was not always enough; tested in BHK-21 cells;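 further: 0% = median of neutral control wells and 100% = median of positive control wells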
# ERp5 inh: ERp5 (human) disulfide isomerase inhibition; Q15084; ERp5 insulin aggregation, absorbance 650 nm, 90 min; inhibition, % at 9.99 µM; hit rate 0.05% among 350,000;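 active means mean replicate inhibition above about 25%, with every replicate also reaching it, limit read from the data, passing the limit was not always enough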
# ERAP1 inh: ERAP1 (human) enzyme inhibition; recombinant ERAP1, Leu-AMC fluorescence, 60 min; inhibition, % at 10.7 µM; hit rate 0.15% among 340,000; AID 652197;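 active means mean replicate inhibition of at least 30%, or all replicates individually reaching that 30% level; inactive means mean below 30% and not every replicate reaching it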;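 further: 0% = neutral control wells and 100% = L-leucinethiol positive control wells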
# Target sequence (Q9NZ08 whole entry, looked up): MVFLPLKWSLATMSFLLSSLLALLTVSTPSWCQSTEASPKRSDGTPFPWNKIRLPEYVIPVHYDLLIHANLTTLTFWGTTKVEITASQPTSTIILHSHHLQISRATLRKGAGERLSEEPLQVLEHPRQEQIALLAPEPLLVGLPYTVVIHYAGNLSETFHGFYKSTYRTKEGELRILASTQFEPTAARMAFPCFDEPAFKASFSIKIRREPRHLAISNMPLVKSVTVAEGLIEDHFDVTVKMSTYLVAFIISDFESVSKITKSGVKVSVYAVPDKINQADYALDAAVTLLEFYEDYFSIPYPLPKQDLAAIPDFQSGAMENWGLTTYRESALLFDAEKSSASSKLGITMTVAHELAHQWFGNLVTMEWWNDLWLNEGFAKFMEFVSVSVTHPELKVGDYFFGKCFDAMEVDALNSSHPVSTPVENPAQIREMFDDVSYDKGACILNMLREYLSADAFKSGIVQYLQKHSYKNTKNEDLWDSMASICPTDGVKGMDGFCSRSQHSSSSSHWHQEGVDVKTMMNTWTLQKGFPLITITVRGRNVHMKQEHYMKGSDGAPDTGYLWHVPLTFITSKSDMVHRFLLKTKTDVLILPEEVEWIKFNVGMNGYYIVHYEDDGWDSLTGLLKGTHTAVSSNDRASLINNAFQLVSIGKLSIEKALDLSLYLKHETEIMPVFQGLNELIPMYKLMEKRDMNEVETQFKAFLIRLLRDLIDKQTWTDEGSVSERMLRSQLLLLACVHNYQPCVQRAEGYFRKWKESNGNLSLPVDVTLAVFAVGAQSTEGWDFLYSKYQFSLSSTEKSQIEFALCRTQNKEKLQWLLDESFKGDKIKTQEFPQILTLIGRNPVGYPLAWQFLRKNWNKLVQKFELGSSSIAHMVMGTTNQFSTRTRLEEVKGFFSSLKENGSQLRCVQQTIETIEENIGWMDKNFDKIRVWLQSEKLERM
# AF4-AF9 inh: MLL-AF4/AF9 protein interaction inhibition. P42568. AID 651704. hit rate 0.47% among 350,000. inhibition, % at 10 µM. AlphaScreen, biotin-AF4 peptide binding to FLAG-AF9;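 active means every replicate reaching a set inhibition limit, whatever the replicate mean, cut at about 25% in these data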;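 further: 0% = plate neutral control median and 100% = total signal loss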
# PDI turbidity: blocks human protein disulfide isomerase activity. PDI insulin aggregation turbidity, A650, 90 min. P07237. hit rate 0.052% among 350,000. inhibition, % at 10 µM;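 active means mean inhibition across replicates of 30% or more, whatever share of single replicates reach that level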
# * hit, by the source's call; ? = inconclusive; . = no result given; ! = not confirmed by another sample.
SMILES,DENV2 CPE,ERp5 inh,ERAP1 inh,AF4-AF9 inh,PDI turbidity
CNC(=O)C[C@@H]1CC[C@@H]2[C@H](COc3ccc(NC(=O)c4ccc(F)c(F)c4)cc3C(=O)N2C)O1,97*,0,1,-3,.
CCCCn1c(N)c(N(CCC(C)C)C(=O)c2c(C)noc2C)c(=O)[nH]c1=O,-14,-1,3,-1,-1
C[C@@H]1CN([C@H](C)CO)C(=O)c2cc(NC(=O)Nc3cccc4ccccc34)ccc2O[C@@H](C)CCCCO[C@H]1CN(C)Cc1ccccc1,-28,-2,0,16,.
Cc1ccc(S(=O)(=O)Nc2ccc3c(c2)CC(=O)N([C@H](C)CO)C[C@@H](C)[C@H](CN(C)Cc2ccc4c(c2)OCO4)O3)cc1,-11,-3,-1,-9,.
COc1ccc(S(=O)(=O)Nc2ccc3c(c2)C(=O)N([C@H](C)CO)C[C@@H](C)[C@H](CN(C)C(=O)C2CCCCC2)OCCCC[C@@H](C)O3)cc1,13,-1,2,2,.
COc1ccc(NC(=O)N2[C@@H]3CNC[C@H]2C3c2ccc(-c3cccc(OC)c3)cc2)cc1 (stereo partly specified),-4,4,-3,9,.
CCCc1cc(C(=O)N2CCN(C(c3ccccc3)c3ccccc3)CC2)no1,2,3,8,50*,2
CCc1cccc(NC(=O)C2CCN(S(=O)(=O)c3ccc4[nH]c(=O)ccc4c3)CC2)c1,?,3,7,40*,.
O=C(c1ccccc1Cc1ccccc1)N1CCN(S(=O)(=O)c2ccccc2F)CC1,10,2,-2,3,4
C[C@@]12C(=O)N(c3cccc(Cl)c3)C(=O)N1[C@@H]1c3ccccc3OC[C@@H]1[C@H]2c1ccccc1,-13,3,5,43*,-6
CCCNC(=O)N[C@@H]1CC[C@@H](CCn2cc(C3CCCC3)nn2)O[C@H]1CO,33*,?,0,-1,.
O=C(N[C@@H]1CC[C@@H](CCn2cc(C3CCCC3)nn2)O[C@H]1CO)c1cccnc1,29*,5,2,0,.
CN1C(=O)c2cc(NC(=O)C3CC3)ccc2OC[C@H]2O[C@@H](CC(=O)O)CC[C@@H]21,-3,1,5,12,.
O=C1CC(c2ccccc2)c2c(O)cc(O)cc2O1 (stereo unspecified),.,.,.,.,-3
O=C1C=C(c2cc(F)ccc2F)C[C@@H](c2ccc(Cl)cc2)C1,1,0,0,1,5
COc1ccc2c3c(n(C)c2c1)[C@H](CO)N(C(=O)C1CCCC1)CC31CCN(Cc2cccc(F)c2)CC1,-11,-7,0,26*,.
COc1ccc(CNC(=O)N(C)C[C@H]2OCc3ccccc3-c3c(n(C)c4ccccc34)C(=O)N([C@@H](C)CO)C[C@@H]2C)cc1,-4,-5,-5,1,.
CCC(=O)N1CC2(C1)CN(C(=O)Nc1ccc(F)cc1)[C@H](CO)c1c2c2ccc(OC)cc2n1C,80*,.,.,-4,.
Cc1ccc(S(=O)(=O)Nc2ccc3c(c2)CC(=O)N([C@@H](C)CO)C[C@@H](C)[C@@H](CN(C)C(=O)Nc2ccccc2)O3)cc1,39*,-3,-2,0,.
Cc1nc2cc(NC(=O)C3COc4ccccc4O3)ccc2s1 (stereo unspecified),2,-5,90*,-1,0
CCOC(=O)C1(CCOc2ccccc2)CCN(Cc2ccc(O)c(Cl)c2)CC1,19,0,-2,8,111*
COCCN(C[C@H]1[C@H](c2ccccc2)[C@@H](CO)N1C(C)=O)C(=O)c1ccncc1,26*,-1,-4,-1,.
O=C(C1CC1)N1CC[C@@H]2[C@H]1c1cc(C#Cc3ccccc3F)ccc1N[C@@H]2CO,29*,.,.,.,.
O=S(=O)(Nc1cccc(-n2cnnn2)c1)c1cccc(Cl)c1,59*,0,1,-9,3
COc1ccccc1CN1[C@H](CO)[C@H]2c3ccccc3N(C(=O)c3ccncc3)C[C@H]21,95*,0,-3,0,.
SMILES,DENV2 CPE,ERp5 inh,ERAP1 inh,AF4-AF9 inh,PDI turbidity
CO[C@H]1CN(C)C(=O)c2ccc(NC(=O)C3CCCC3)cc2OC[C@@H](C)N(C(C)=O)C[C@H]1C,8,-1,2,2,.
COc1ccc2c3c(n(C)c2c1)[C@@H](CO)N(Cc1ccccc1F)CC31CN(C(C)=O)C1,4,-3,-3,-9,.
O=C(NCC1CCCCC1)[C@@H]1[C@@H](CO)[C@@H]2Cn3c(ccc(-c4cccnc4)c3=O)[C@H]1N2,106*,-5,-1,-2,.
O=C(C[C@@H]1CC[C@@H]2[C@H](COC[C@H](O)CN2CCc2ccccc2)O1)NCc1ccc(Oc2ccccc2)cc1,2,-6,1,5,.
COc1ccc(NC(=O)CCCN2C(=O)CN(C)C2=O)c(OC)c1,1,3,-1,33*,-1
COc1ccc2c3c(n(C)c2c1)[C@@H](CO)NCC31CCN(C(=O)c2cccc(F)c2)CC1,-7,-1,-4,4,.
C[C@@H]1CN([C@H](C)CO)C(=O)c2c(c3ccccc3n2C)-c2ccccc2CO[C@@H]1CN(C)C(=O)[C@@H]1CCCN1C,2,5,5,0,.
COc1ccccc1CNC(=O)C[C@H]1CC[C@H]2[C@@H](COC[C@@H](O)CN2C(=O)Nc2ccc(Cl)cc2)O1,13,2,-2,-1,.
O=C(C[C@@H]1C[C@H]2c3cc(NC(=O)CC4CC4)ccc3O[C@H]2[C@H](CO)O1)NCc1ccccc1,-3,4,0,-6,.
C[C@H](CO)N1C[C@H](C)[C@H](CN(C)CC2CCCCC2)Oc2ccc(NC(=O)NC3CCCCC3)cc2C1=O,29*,2,3,-2,.
CC(=O)CSc1nnc(C(F)(F)F)n1C,-1,1,0,33*,0
C[C@H](CO)N1C[C@H](C)[C@H](CN(C)Cc2ccc(-c3ccccc3)cc2)Oc2ccc(N(C)C)cc2C1=O,-1,2,-2,49*,.
O=C(C[C@H]1C[C@@H]2c3cc(NC(=O)Nc4ccccc4F)ccc3O[C@@H]2[C@@H](CO)O1)NC1CCCCC1,2,6,0,-8,.
C[C@@H]1CN([C@@H](C)CO)C(=O)c2cc(NC(=O)NC3CCCCC3)ccc2O[C@@H](C)CCCCO[C@@H]1CN(C)C(=O)CCCN(C)C,1,0,-2,-4,.
C[C@H](CO)N1C[C@H](C)[C@@H](CN(C)Cc2ccc(-c3ccccc3)cc2)Oc2ccc(N(C)C)cc2C1=O,?,0,-5,29*,.
COC(=O)C[C@@H]1C[C@H]2c3cc(NC(=O)Cc4ccncc4)ccc3O[C@H]2[C@H](CO)O1,8,-6,1,0,.
COc1ccc(OC(=O)N(C)C[C@H]2OCc3cn(nn3)CCCC(=O)N([C@H](C)CO)C[C@@H]2C)cc1,43*!,-2,-6,-2,-2
O=C(Nc1ccc2c(c1)OCO2)c1cc(C2CCCCN2C(=O)OCCF)on1 (stereo unspecified),20*,4,11,4,-7
CCNC(=O)[C@@H]1[C@@H](CO)[C@@H]2Cn3c(ccc(/C=C/c4ccccc4)c3=O)[C@@H]2N1C(C)=O,62*,-3,9,1,.
O=C(C[C@H]1CC[C@H]2[C@@H](COC[C@H](O)CN2C(=O)Cc2ccccc2)O1)NC1Cc2ccccc2C1,6,.,.,.,.
CC(C)NC(=O)Nc1ccc2c(c1)CC(=O)N([C@H](C)CO)C[C@@H](C)[C@H](CN(C)S(=O)(=O)c1ccc(F)cc1)O2,.,.,.,0,.

# Screening results: PubChem, Broad Institute
